{"source": "PubChem BioAssay AID720517", "about": "(National Center for Advancing Translational Sciences (NCATS), 2013)", "note": "Inconclusive results are not listed. Unmarked numbers belong to inactive results. Activity calls are given as the source filed them. Calls come from the whole dose curve; as a rule, active = well fitted activation curve with a large enough effect; inconclusive = small, poorly fitted or top-dose-only effect; inactive = flat fitted curve, though single readings scatter. Potency is the fitted concentration of half-maximal effect.", "data": [{"test": "qHTS for Inhibitors of Cell Surface uPA Generation: FP59 Counterscreen for Cherry-picked Compounds; for activity (protection from FP59): 0% is about no effect", "conditions": "FP59 anthrax toxin cytotoxicity counterscreen, cells; series mostly up to 115 µM; activity (protection from FP59): at the top concentration", "units": {"activity (protection from FP59)": "%"}, "values": [{"smiles": "COc1ccc2nc(SC(C)C(=O)NC3(C#N)CCCCC3)[nH]c2c1", "note": "(centres undefined)", "activity (protection from FP59)": -1.27}, {"smiles": "Cc1ccc2nc(Nc3ccc(Cl)cc3)c3nncn3c2c1", "activity (protection from FP59)": -1.11}, {"smiles": "CCOC(=O)c1ccccc1N=Cc1c(O)c2ccccc2oc1=O", "activity (protection from FP59)": -1.49}, {"smiles": "CC1(C)CC(=O)C=C(c2ccc3ccccc3c2)C1", "activity (protection from FP59)": 0.0857}, {"smiles": "COc1ccc(S(=O)(=O)c2c(O)c3ccc(C(=O)Nc4ccccc4)cc3[nH]c2=O)cc1", "activity (protection from FP59)": -1.37}, {"smiles": "CCC(CC)Nc1ccc(C(CC(N)=O)NC(=O)Cc2ccc(Br)cc2)cc1[N+](=O)[O-]", "note": "(centres undefined)", "activity (protection from FP59)": -0.93}, {"smiles": "CCC(C)NC(=O)c1ccc2nc(-c3ccc(OC)c(OC)c3)c(-c3ccc(OC)c(OC)c3)nc2c1", "note": "(centres undefined)", "activity (protection from FP59)": -1.24}, {"smiles": "COc1ccc2nc3c(cc2c1)c(NC(=O)C1CCCO1)nn3CC(C)C", "note": "(centres undefined)", "activity (protection from FP59)": -1.28}, {"smiles": "Cc1c(NC(=S)Nc2ccc(Cl)cc2)c(=O)n(-c2ccccc2)n1C", "activity (protection from FP59)": -1.05}, {"smiles": "CC(CCc1ccccc1)NC(=O)c1ccc(NC(=O)c2cccc(Br)c2)cc1", "note": "(centres undefined)", "activity (protection from FP59)": -1.22}, {"smiles": "COC(=O)c1ccc(CN2CCCC(CNC(=O)Cc3ccc(OC)cc3)C2)cc1", "note": "(centres undefined)", "activity (protection from FP59)": -1.35}, {"smiles": "Cc1nc(N2CCN(c3ccc(Cl)cc3)CC2)[nH]c(=O)c1C", "activity (protection from FP59)": -0.777}, {"smiles": "C[C@H](CO)N1C[C@H](C)[C@@H](CN(C)C(=O)Nc2ccccc2)Oc2c(NS(=O)(=O)c3ccccc3)cccc2C1=O", "activity (protection from FP59)": -1.23}, {"smiles": "CCCNC(=O)COc1coc(CN2CCN(c3ccccc3OC)CC2)cc1=O", "activity (protection from FP59)": -1.39}, {"smiles": "COc1ccccc1N1CCN(C(=O)CCC(=O)N2CCN(c3ccc(F)cc3)CC2)CC1", "activity (protection from FP59)": -1.52}, {"smiles": "O=C(NNC(=O)c1cccnc1)c1ccncc1", "activity (protection from FP59)": -1.3}, {"smiles": "COc1ccccc1CNC(=O)CCn1c(=O)oc2ccccc21", "activity (protection from FP59)": -1.54}, {"smiles": "COc1ccc(NC(=O)c2cccnc2N2CCOCC2)cc1", "activity (protection from FP59)": -1.54}, {"smiles": "Clc1ccccc1N1CCN(c2ncnc3nc[nH]c23)CC1", "activity (protection from FP59)": -1.5}, {"smiles": "Cc1c(NC(=O)C(C)OC(=O)CCC2CCCC2)c(=O)n(-c2ccccc2)n1C", "note": "(centres undefined)", "activity (protection from FP59)": -1.45}, {"smiles": "C[C@H](CO)N1C[C@H](C)[C@@H](CN(C)C(=O)Nc2ccccc2)Oc2ccc(NC(=O)Cn3cnnn3)cc2C1=O", "activity (protection from FP59)": -1.34}, {"smiles": "CCOc1cc(/C=C(\\C#N)C(=O)NCc2cccnc2)ccc1O", "activity (protection from FP59)": -1.4}, {"smiles": "COc1ccc(N(CN2C(=O)c3ccccc3C2=O)C(=O)C(C)C)cc1", "activity (protection from FP59)": 0.575}, {"smiles": "CN(C)S(=O)(=O)c1ccc(NC(=O)COC(=O)CC2CC3CCC2C3)cc1", "note": "(centres undefined)", "activity (protection from FP59)": -1.38}, {"smiles": "O=C(NCC1CCCO1)c1ccc(NC(=O)c2ccc([N+](=O)[O-])cc2)cc1", "note": "(centres undefined)", "activity (protection from FP59)": -1.25}, {"smiles": "COc1ccc(-n2nnnc2SCC(=O)Nc2nnc(C)s2)cc1", "activity (protection from FP59)": -1.43}, {"smiles": "COc1ccc(C(=O)NNC(=O)Cc2ccc(Cl)cc2)cc1", "activity (protection from FP59)": -1.18}, {"smiles": "Cc1ccnc(N2CCN(C(=O)CSc3nc4ccccc4nc3N3CCC(C)CC3)CC2)c1", "Potency": "65.6 µM (active)"}, {"smiles": "COc1cccc(NC(=O)CN(C)C(=O)c2csc3c2CCCC3)c1", "activity (protection from FP59)": -0.968}, {"smiles": "C=CCn1c(=O)c(C(=O)NCCc2ccc(Cl)cc2)c(O)c2cc(OC)c(OC)cc21", "activity (protection from FP59)": -1.32}, {"smiles": "CC(C)OC(=O)c1ccc(N2CCN(c3ccccc3F)CC2)nc1", "activity (protection from FP59)": -1.46}, {"smiles": "CC(NC(=O)C1CCC(C(=O)NC(C)c2ccccc2)CC1)c1ccccc1", "note": "(centres undefined)", "activity (protection from FP59)": -1.03}, {"smiles": "Cc1ccccc1S(=O)Cc1ccc(C(=O)N2CCN(C(=O)c3ccco3)CC2)o1", "note": "(centres undefined)", "activity (protection from FP59)": -1.44}, {"smiles": "O=C(N/N=C/c1cccnc1)c1ccccc1[N+](=O)[O-]", "activity (protection from FP59)": -1.36}, {"smiles": "COc1ccc(-c2csc(NC(C)c3nc4cc(C(=O)NCCCO)ccc4n3Cc3ccc(C)cc3)n2)cc1", "note": "(centres undefined)", "activity (protection from FP59)": 7.96}, {"smiles": "CCSC1=NCCN1S(=O)(=O)c1ccc(Cl)cc1", "activity (protection from FP59)": -1.47}, {"smiles": "O=C(O)CNC(=S)N(Cc1ccccc1)Cc1cccnc1", "activity (protection from FP59)": -0.536}, {"smiles": "O=C(C[n+]1ccccc1)Nc1ccccc1C(F)(F)F", "activity (protection from FP59)": -1.29}, {"smiles": "O=C(/C=C/c1ccc(O)c(O)c1)O[C@@H]1C[C@](O)(C(=O)O)C[C@@H](O)[C@H]1O", "activity (protection from FP59)": -1.31}]}]}
